Results as given in PubChem BioAssay (Tox21).
Records with an inconclusive call do not appear. Values without a mark were called inactive. The source made the active and inactive calls. Calls come from the whole dose curve; as a rule, active = well fitted activation curve with a large enough effect in the signal ratio in the repeat runs (not every such curve was filed as active); inconclusive = weak or mixed curves, or effect the other way; inactive = no such curve, though single readings can be large or run the other way; the % refers to the signal ratio. Where a SMILES comes first, the peptide text is derived from it.

Test: qHTS assay for small molecule agonists of the antioxidant response element (ARE) signaling pathway (AID 743202)
Conditions: HepG2 ARE-bla reporter, beta-lactamase FRET, 16 h; series mostly up to 73.3 µM; activation: at the top concentration
From the text: U.S. Tox21 Program National Center for Advancing Translational Sciences [NCATS] NIH Chemical Genomics Center [NCGC] U.S. Environmental Protection Agency [EPA] National Institutes of Environmental Health Sciences [NIEHS] National Toxicology Program [NTP] U.S. Food and Drug Administration [FDA] Tox21 Assay Overview: Oxidative stress has been implicated in the pathogenesis of a variety of diseases ranging from cancer to neurodegeneration. The antioxidant response element (ARE) signaling pathway plays an important role in the amelioration of oxidative stress. The CellSensor ARE-bla HepG2 cell line (Invitrogen) can be used for analyzing the Nrf2/antioxidant response signaling pathway. Nrf2 (NF-E2-related factor 2) and Nrf1 are transcription factors that bind to AREs and activate these genes. The CellSensor ARE-bla Hep G2 cell line contains a beta-lactamase reporter gene under control of the Antioxidant Response Element (ARE) stably integrated into HepG2 cells. The activation of the report gene under culture conditions can be detected by fluorescence intensity. This cell line has been used to screen the Tox21 10K compound library to identify agonists that induce oxidative stress.
Tox21 Assay Protocol Summary: The ARE-bla cells were dispensed at 2,000 cells/5 ul/well in 1536-well black wall/clear bottom plates using a Multidrop dispenser. After the assay plates were incubated at a 37 C/5% CO2 incubator for 5 hours, 23 nL of compounds dissolved in DMSO, positive controls or DMSO only was transferred to the assay plate by a pin tool. The plates were incubated at 37 C for 16 hours. After 1 uL of LiveBLAzer B/G FRET substrate was added using a Flying Reagent Dispenser, the plates were incubated at room temperature for 2 hours, and fluorescence intensity was measured by an Envision plate reader.
% is set by controls: 0 for no effect and ±100 for the full control effect; potency is the fitted concentration of half-maximal effect.

Row | Structure (SMILES) | activation | Potency
1 | CC(=O)OC1CCCCC1C(C)(C)C (stereo not given) | -0.165% | –
2 | O=C(NCN1CCOCC1)c1cnccn1 | -1.71% | –
3 | Cn1c(=O)c2c(ncn2CCO)n(C)c1=O | 4.38% | –
4 | c1ccc2c(CC3=NCCN3)cccc2c1 | 2.39% | –
5 | CO/N=C(/C(=O)N[C@@H]1C(=O)N2C(C(=O)[O-])=C(C[n+]3ccn4ncccc43)CS[C@H]12)c1nsc(N)n1 | 10.6% | –
6 | N[C@@H](CSCCCO)C(=O)O | -11.8% [at 34.3 µM] | –
7 | O=Cc1ccccc1Cl | -6.45% | –
8 | COC(=O)/C=C\C(=O)O | – | 27.3 µM (active)
9 | C/C=C(\C)C(=O)OCCc1ccccc1 | -0.199% | –
10 | COC(=O)CCCCC(=O)O | 1.25% | –
11 | COS(=O)(=O)O | -19.2% | –
12 | CC(C)[C@H]1CC[C@H](C)C[C@@H]1O | -11.1% [at 94.8 µM] | –
13 | O=C[O][Al]([O]C=O)[O]C=O | -16.8% | –
14 | O=C(CCCl)NCCc1ccccc1 | -1.31% | –
15 | CCCSSCCC | -3.37% | –
16 | CCCCCCCCCOC(=O)c1ccccc1C(=O)OCCCCCCCCC | -3.92% | –
17 | COC(C)(OC)OC | 1.21% | –
18 | CC(=O)OCC(=O)Nc1cc(C#N)cc(NC(=O)COC(C)=O)c1Cl | 7.93% | –
19 | c1ccc(-c2nn[nH]n2)cc1 | -1.08% | –
20 | N[C@@H](Cc1ccc(O)cc1)C(=O)O | -7.61% [at 8.36 µM] | –

Row | Structure (SMILES) | activation | Potency
21 | CC(=O)O[C@H]1C[C@@H]2CC[C@@]1(C)C2(C)C | -5.03% | –
22 | CCOc1cccc(N)c1 | -0.904% | –
23 | Cc1c(NC(=O)c2cccnc2)c(=O)n(-c2ccccc2)n1C | -3.26% | –
24 | OC1(c2ccc(Cl)cc2)CCNCC1 | -12.7% | –
25 | C=C(C)C1CC=C(C)C(=O)C1 (stereo not given) | 0.957% | –
26 | CC(=O)N[C@@H](CO)C(=O)N[C@@H](CC(=O)O)C(=O)N[C@@H](CCCCN)C(=O)N1CCC[C@H]1C(=O)O (Ac-SDKP-OH) | 13.8% | –
27 | Cc1ccc2c(c1)C(=O)c1ccccc1C2=O | – | 54.3 µM (active)
28 | CCCC(=O)OC/C=C(\C)CCC=C(C)C | 0.318% | –
29 | OC[C@H]1O[C@@H](O[C@@H]2[C@@H](CO)O[C@](O)(CO)[C@H]2O)[C@H](O)[C@@H](O)[C@H]1O | -4.43% | –
30 | C=CCSSCCC | 2.64% | –
31 | CCCCCCCCCCCCCCCCCCOCCO | -2.68% [at 34.3 µM] | –
32 | CC(CO)(CO)CO | 0.91% [at 94.8 µM] | –
33 | COC(=O)CCCCC(CCSS/C(CCO)=C(\C)N(C=O)Cc1cnc(C)nc1N)SC(C)=O (stereo not given) | 0.525% | –
34 | Cc1cccc(Cl)c1 | -0.248% | –
35 | OCCN1CCOCC1 | -4.41% | –
36 | Cc1ccnc(N)c1 | -10.5% | –
37 | CCn1cc(C(=O)O)c(=O)c2cnc(N3CCCC3)nc21 | -1.91% [at 8.36 µM] | –
38 | CC(=O)CCC1=C(C)CCCC1(C)C | -13.4% | –
39 | C=Cc1ccc(C(C)(C)C)cc1 | -0.512% | –
40 | C/C(=C1\CCOC(=O)S1)N(C=O)Cc1cnc(C)nc1N | -3.65% | –
